PubChem BioAssay (EPA / NIEHS)
Results filed as inconclusive are left out. The source made the active and inactive calls. Rule for the calls: active = hit-call score of the fitted dose curve at least 0.9, where 1 is the maximum; inconclusive = response in the unintended direction; inactive = score below 0.9.

Test: CCTE_Deisenroth_AIME_384WELL_CTox_Inactive: Cytotoxicity Assessment (CTOX) in CCTE's 384-well Estrogen Receptor Transactivation Assay without AIME metabolic competence (metabolism negative), Deisenroth Lab (AID 2284039);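 note: cell viability via live-cell protease substrate cleaved to fluorescent probe; cells exposed 24 h to medium preincubated 2 h with alginate-water beads without S9; loss of fluorescence signal means loss of viability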
Description: CCTE_Deisenroth_AIME_384WELL (AIME metabolism assay) is a cell-based, single-readout assay that uses VM7Luc4E2, a human mammary gland/breast cell line, with measurements taken at 24 hour after chemical dosing in a 384-well plate.CCTE_Deisenroth_AIME_384WELL_CTox_Inactive is one of four assay components measured or calculated from the CCTE_Deisenroth_AIME_384WELL assay. It is designed to make measurements of a protease substrate, a type of viability indicator, as detected with substrate cleavage to a fluorescent probe in living cells.CCTE_Deisenroth_AIME_384WELL_CTox_Inactive is a component of the CCTE_Deisenroth_AIME_384WELL assay that measures the effect of retroftting the VM7Luc ERTA assay with the Alginate Immobolization of Metabolic Enzymes (AIME) metabolism method. AIME is optimized to impart phase I hepatic metabolism using phenobarbital/beta-naphthoflavone induced hepatic S9 from male Sprague Dawley rats. Parent chemicals are incubated for 2 hours in the AIME assay prior to transfer to the VM7Luc ERTA assay plate. […] This endpoint evaluates cytotoxicity in metabolism negative mode. Using a type of flourescent probe in VM7Luc cells, loss-of-signal activity can be used to understand loss of viability. This assay endpoint, CCTE_Deisenroth_AIME_384WELL_CTox_Inactive, was analyzed with bidirectional fitting in the ERTA assay.
The AIME procedure consists of a preparative "pre-stamping" step using a barium chloride/poly-L-lysine (PLL) solution followed by "stamping" the lid in alginate-hepatic S9 (metabolism positive) or alginate-water (metabolism negative) to form microspheres. Once stamping is completed, the AIME lids are placed in duplicate microplates (metabolism positive or negative) containing chemical solutions and incubated for two hours to facilitate metabolic reactions. The conditioned medium, containing parent chemical or metabolites, is then transferred to the cell-based VM7Luc Estrogen Receptor Transactivation Assay (ERTA) for 24 hours. A typical experimental design tests a 10-point concentration series (0.002 - 200 uM) for 8 compounds (96-well format)1 or 32 compounds (384-well format)2 in single technical replicate. AIME assay controls include trans-stilbene (bioactivated control) and ethylparaben (bioinactivated control). ERTA assay plate controls include 17-beta estradiol (positive control) and DMSO (solvent control). Experiments typically comprise a minimum of four experimental replicates (n=4).

| Compound | outcome |
| --- | --- |
| CCCCC(CC)COP(=O)(Oc1ccccc1)Oc1ccccc1 (configuration not stated) | inactive |
| CCOS(=O)(=O)OCC | inactive |
| CCN(CC)c1ccccc1 | inactive |
| CCCCN(CC)C(=O)SCCC | inactive |
| CCCCc1ccccc1 | inactive |
| c1ccc2c(c1)Nc1ccccc1S2 | inactive |
| COCCOCCO | inactive |
| ClC(Cl)c1ccccc1 | inactive |
| CCOC(=O)c1ccccc1C(=O)OCC | inactive |
| c1ccc(OP(Oc2ccccc2)Oc2ccccc2)cc1 | inactive |
| CCCCN(CCCC)SN(C)C(=O)Oc1cccc2c1OC(C)(C)C2 | inactive |
| CCCN(CCC)c1c([N+](=O)[O-])cc(C(C)C)cc1[N+](=O)[O-] | inactive |
| CCCCc1ccc(O)cc1 | inactive |
| CCOP(=S)(Oc1ccc([N+](=O)[O-])cc1)c1ccccc1 (configuration not stated) | inactive |
| Cc1cccc(N)c1 | inactive |
| CCCCN(CCCC)N=O | inactive |
| OCC1CO1 (configuration not stated) | inactive |
| c1nc[nH]n1 | inactive |
| Nc1ccc(Cl)cc1 | inactive |
| O=C(O)CF | inactive |
| O=[N+]([O-])c1ccccc1 | inactive |
| Nc1ccc2ccccc2c1 | inactive |
